The list is not random: actives were taken first. Their share in the collection is about 19%.
TGFb inhibitor: qHTS for Inhibitors of TGF-b | HepG2 CAGA-GFP TGF-b/SMAD3 reporter, GFP fluorescence, 18 h; TGF-beta stimulated, 500 pg/mL final | Potency, µM (titrated, usually from 46.1 µM), actives largely listed as inhibitors | hit rate 1.2% among 410,000 | AID 588855, 2011; further: nearly all actives have a fitted effect of over 65% in size
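HEPG2 CAGA-GFP reporter cells (1000/well, DMEM with 1% FBS) received compounds, then recombinant TGF-beta at 500 pg/mL final for 18 hours at 37 degrees C. Per-cell GFP summed per well was normalised to unstimulated and stimulated DMSO controls before curve fitting.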
TDP1 cell CPT: qHTS for Inhibitors of human tyrosyl-DNA phosphodiesterase 1 (TDP1): qHTS in cells in presence of CPT | chicken DT40 Tdp1-/-;hTDP1 cells + 20 nM CPT, ATP luminescence, 48 h | Potency, µM (titrated, usually from 46.2 µM), actives largely listed as inhibitors | hit rate 12% among 420,000 | AID 686979, 2013; further: nearly all actives have a fitted effect of over 55% in size
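Chicken DT40 Tdp1-/- cells complemented with human TDP1, 400 cells/well, exposed to compounds plus 20 nM camptothecin for at least 48 h at 37 C; viability read as ATP content by CellTiter-Glo luminescence.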
TDP1 cell noCPT: qHTS for Inhibitors of human tyrosyl-DNA phosphodiesterase 1 (TDP1): qHTS in cells in absence of CPT; hit rate 15% among 420,000; DT40 Tdp1-/- hTDP1 cells, no CPT, ATP luminescence, 48 h; Potency, µM (doses to about 46.2 µM), actives largely listed as inhibitors; further: nearly all actives have a fitted effect of over 55% in size
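No-CPT arm: Tdp1-/-;hTDP1 DT40 cells (400/well) plus compounds, incubated ≥48 hr at 37 °C. Readout CellTiter-Glo luminescence.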
TDP1 block: qHTS Assay for Inhibitors of Tyrosyl-DNA Phosphodiesterase (TDP1) | Tyrosyl-DNA phosphodiesterase 1 (Homo sapiens), Q9NUW8 | recombinant TDP1, AlphaScreen DNA substrate cleavage | Potency, µM (series often up to 130 µM), hits mostly inhibitors | hit rate 0.28% among 350,000 | AID 485290, 2010; further: nearly all actives have a fitted effect of over 40% in size
Target sequence (Q9NUW8 whole entry, looked up): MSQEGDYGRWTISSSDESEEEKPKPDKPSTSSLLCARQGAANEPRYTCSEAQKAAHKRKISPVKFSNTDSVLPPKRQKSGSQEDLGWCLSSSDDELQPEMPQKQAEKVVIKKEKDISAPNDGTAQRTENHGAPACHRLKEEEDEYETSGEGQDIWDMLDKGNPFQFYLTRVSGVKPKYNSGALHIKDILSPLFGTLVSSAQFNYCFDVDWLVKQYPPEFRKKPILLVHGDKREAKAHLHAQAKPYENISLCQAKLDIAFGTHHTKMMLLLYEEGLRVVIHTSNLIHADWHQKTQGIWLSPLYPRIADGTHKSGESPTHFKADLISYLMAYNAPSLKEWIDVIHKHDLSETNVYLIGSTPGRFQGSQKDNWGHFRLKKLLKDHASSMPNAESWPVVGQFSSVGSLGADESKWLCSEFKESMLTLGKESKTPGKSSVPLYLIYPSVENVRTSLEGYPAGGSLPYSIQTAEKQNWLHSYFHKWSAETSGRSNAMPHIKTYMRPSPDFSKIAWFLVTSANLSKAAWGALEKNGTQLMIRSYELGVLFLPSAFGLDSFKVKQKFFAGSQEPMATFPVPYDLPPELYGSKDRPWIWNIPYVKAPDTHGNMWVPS
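E. coli-derived human Tdp1, 1 nM final. Cpd preinc 15 min RT; substrate 15 nM final, 5 min RT; AS bead mix 10 ug/ml final, 10 min RT. Signal loss = tyrosine-FITC cleavage. No-enzyme wells = max signal.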
HepG2 viability: qHTS for Inhibitors of TGF-b: Cytotox Counterscreen; HepG2 CAGA-GFP viability, ATP luminescence, 18 h; Potency, µM (titrated, usually from 46.1 µM), most hits filed as cytotoxic; hit rate 0.76% among 410,000; AID 588856, 2011
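HepG2 CAGA-GFP cells (1000/well, DMEM with 1% FBS) received compound, then TGF-beta at 500 pg/mL final, and were incubated 18 hours at 37 degrees C. Viability was read by CellTiter-Glo luminescence. Media-only wells were set as complete cell-killing and DMSO as no toxicity.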
IL-1B inflam inh: qHTS for Inhibitors of Inflammasome Signaling: IL-1-beta AlphaLISA Primary Screen; hit rate 4.7% among 360,000; activity change, % at 57.5 µM; AID 743279, 2014; THP-1 LPS/ATP IL-1B secretion, AlphaLISA, 16 h; active compounds read low; in the data active means activity change below about -50%; inconclusive means mostly about -30% to -49%
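THP-1 cells pretreated 1 hr with compounds (up to 57.5 uM final), then stimulated with LPS (250 ng/mL final) plus ATP (1.25 mM final); secreted IL-1B measured by AlphaLISA after 16 hr, decreased signal indicating inhibition.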
A number is an active result; 0 = inactive; ? = inconclusive; - = no result shown; ! = not active in a repeat; [ ] = another dose, or the depositor's remark. Unless noted, the call rests on the fitted dose curve; in most records, active means well fitted curve in the direction sought with a large enough effect; inconclusive means small, poorly fitted or top-dose-only effect, or another doubt; inactive means no such curve, though single readings can be large; an effect the other way counts as inactive or inconclusive.

SMILES	TGFb inhibitor	TDP1 cell CPT	TDP1 cell noCPT	TDP1 block	HepG2 viability	IL-1B inflam inh
CCN(CC)S(=O)(=O)c1ccc2oc(SCC(=O)NC3CC3)nc2c1	?	0	0	0	0	0
O=C(Nc1ccncc1)c1cc(C2CCCCN2C(=O)CCCc2ccccc2)on1 (configuration not stated)	0	16µM	15µM	-	0	0
CCC1CCCCN1c1nc2c(C=O)c(C)nn2c2ccccc12 (configuration not stated)	0	21µM	16µM	0	0	0
CC(O)[C@H]1CNC(=S)N1CCc1cccc(F)c1 (some centres not stated)	0	0	0	0	0	0
COc1ccccc1NC(=O)Cn1c(=O)n(CCCCCC(=O)NCc2ccccc2)c(=O)c2sccc21	0	?	?	0	0	-
CC(=O)NC(c1ccccc1)c1nc(-c2ccc3ccccc3c2)cs1 (configuration not stated)	?	16µM	?	-	0	0
Cc1ccc(C2CC(=O)Oc3cc(C)c(Br)c(C)c32)cc1 (configuration not stated)	?	0	0	0	0	0
COc1cccc(C2=Nn3c(nnc3-c3cc(OC)ccc3OC)SC2)c1	-	-	-	0	-	-
Cc1ccc(N2CC(C(=O)NCCS(=O)(=O)N3CCN(c4ccccc4F)CC3)CC2=O)cc1 (configuration not stated)	?	15µM!	?	0	0	0
CC(C)NC(=S)NN=C1c2ccccc2-c2ccccc21	?	23µM	7.3µM	0	0	0
O=C(Nc1ccccc1)c1cc(S(=O)(=O)NCc2ccncc2)ccc1Cl	0	9.2µM	8.2µM	0	0	0
CCOC(=O)C1CCN(C(c2ccccc2OC)c2c(O)cc(C)n(CCOC)c2=O)CC1 (configuration not stated)	0	0	0	0	0	-
O=C(CSc1nnc(-c2ccc(Cl)cc2)n1-c1ccc(Cl)cc1)N/N=C/c1ccco1	?	21µM	?	0	0	0
COc1ccccc1CNCC(O)Cn1c2ccccc2c2ccccc21 (configuration not stated)	?	?	?	0	11µM	-61
O=c1[nH]cc(N=Cc2cc([N+](=O)[O-])ccc2O)c(=O)[nH]1	-	-	-	0	-	-
CC(C)(C)c1cc(Cl)c(O)c(NC(=S)NC(=O)c2cccnc2)c1	?	4.61µM	6.51µM	0	0	0
COc1cccc(C(=O)N2CCN(CCc3ccncc3)CC2)c1	0	0	0	0	0	-
O=C(Nc1c(C(=O)N2CCN(c3ccc(F)cc3)CC2)oc2ccccc12)c1c(F)cccc1F	0	?	?	0	0	-
O=C(NCc1ccc2c(c1)OCO2)NC12CC3CC(CC(C3)C1)C2	0	21µM	18µM	0	0	0
Cn1c(=O)c2c(-c3ccccc3)n(-c3cc(C(=O)O)ccc3O)cc2n(C)c1=O	0	0	0	-	0	0
CCCCn1c(N)c(N(CCOC)C(=O)c2oc3ccc(OCC)cc3c2C)c(=O)[nH]c1=O	0	0	0	0	0	0
Cc1cc(NC(=O)c2oc3ccccc3c2C)ccc1-n1cnnn1	0	18.4µM	23.1µM	0	0	-
Cn1cnnc1SCC(=O)n1c2ccccc2c2ccccc21	0	0	0	0	0	0
Cc1ccc(Cl)cc1-c1cc(C(=O)N2CCc3ccccc3C2)[nH]n1	?	16µM	?	-	0	?
O=P(c1ccccc1)(c1ccccc1)c1cc(Br)cc(Br)c1OCCO	0	0	?	-	0	-56
SMILES	TGFb inhibitor	TDP1 cell CPT	TDP1 cell noCPT	TDP1 block	HepG2 viability	IL-1B inflam inh
COC(=O)c1c(NC(=O)COC(=O)[C@@H](NS(=O)(=O)c2ccc(C)cc2)C(C)C)sc2c1CCC2	?	?	23µM	0	0	0
CN1OC[C@@H]2CN(C(=O)CCc3ccccc3)[C@H](c3ccc(N4CCCCC4)cc3)C[C@@H]21	0	?	?	-	0	0
N#CC1=C(S)N(c2ccc(F)cc2)C(c2cccs2)NC1=O (configuration not stated)	0	8.2µM	?	0	0	0
CC(=O)N(CCC(Cc1ccccc1)c1ccc2c(c1)OCO2)Cc1ccc(Cl)cc1 (configuration not stated)	?	?	16µM	0	10µM	?
CCN1C[C@@H]2[C@@H]3C(=O)N(C)C(=O)[C@@H]3[C@](Cc3ccccc3)(C(=O)OC)N2C1=NC1CCCCC1	0	?	21µM	-	0	0
CCC(C)NC(=O)c1ccc(-n2c(-c3ccccc3)cc3c2CCCC3)cc1 (configuration not stated)	?	16µM	?	0	0	-
O=C(Nc1ccc2c(c1)OCO2)c1cccc2c1C(=O)N(C1CCCCC1)C2	0	0	0	0	0	0
COc1ccc2c(c1OC)C(=O)N1C2SC(C)(C)[C@H]1C(=O)NCC(C)C (some centres not stated)	0	0	0	-	0	0
COc1ccc(-c2nc(CSCC(=O)N3CCN(c4ccccc4F)CC3)c(C)o2)cc1	6.3µM	16µM	8.2µM	0	0	-
O=C(COC(=O)c1cccc(O)c1)Nc1ccc(OC(F)F)cc1	0	0	0	0	0	0
Cc1nn(CC(=O)OCC(=O)NC(C)c2ccccc2)c(C)c1[N+](=O)[O-] (configuration not stated)	0	0	0	0	0	0
Cc1ccccc1CSCC(=O)Nc1ccccc1F	0	0	0	-	0	0
C=C1CC2C(CCC3(C)C2CCC3(O)C(C)=O)C2(C)CCC(=O)C=C12 (configuration not stated)	0	?	26µM	-	0	-92
CCOc1ccc(NC(=O)c2cc(=O)c3cc(CC)ccc3o2)cc1	0	0	0	0	0	-
COc1ccc(-c2c3c(=O)n(C)c(=O)n(C)c3cn2-c2cccc(N)c2)cc1	0	?	23µM	0	0	-
Cc1cc(C(=O)N2CCN(c3ncccn3)CC2)c(C)o1	0	13µM	23µM	0	0	0
O=c1c2cc([N+](=O)[O-])ccc2sn1-c1ccccc1	0	4.6µM	2.9µM	-	0	0
COc1ccc(NC(=O)c2cccc3c(=O)c4c([nH]c23)CCCC4)cc1	0	?	?	0	0	-
Cc1cccc(OCC(=O)NNC(=O)C2CCN(c3ncnc4sc(C)c(C)c34)CC2)c1	0	?	?	0	0	0
Cc1ccc(COC(=O)c2[nH]c3c(c2C)C(=O)CC(c2ccc(N(C)C)cc2)C3)cc1 (configuration not stated)	0	0	0	0	0	-
CC(C)[C@H](NC(=O)c1ccco1)C(=O)Nc1ccc(OC(F)F)cc1	0	0	0	-	0	0
COc1cccc(CNc2nc3cc(-c4cccc(OC)c4)sc3c(=O)n2C)c1	0	?	?	-	0	0
Cc1ccc(CNC(=O)[C@]2(C(F)(F)F)C[C@H](CCc3ccccc3)CCCO2)o1	0	-	-	0	0	-
CN1CCN(c2ccccc2NC(=O)c2ccc3c(c2)OCCO3)CC1	0	0	?	0	0	0
Cc1ccc(NC(=O)C2CCN(S(=O)(=O)c3ccc4[nH]c5c(c4c3)CCCCC5)CC2)cc1	?	13µM	14.6µM	0	0	-

Screens: PubChem, National Center for Advancing Translational Sciences (NCATS)
